Assay results reported in the supplement of paper PMC8253809.
“And” between values parts separate entries of the source, which are not always exact repeats. Equal entries are not always repeated.

Experiments:
Test in all cases: growth inhibition (% activity, log2 RLU normalised to DMSO / staurosporine); higher = more growth inhibition
Conditions in all cases: 33 µM
DIPGX29 = tested on: DIPGX29 (H3.3 K27M diffuse intrinsic pontine glioma line)
In short: (§1)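 The growth-inhibition value comes from CellTiter-Glo luminescence, log2-transformed, normalised per plate to % activity between solvent and positive control wells, and taken as the median over replicates. Treatment of pHGG cell lines and H9-derived neural stem cells with approved drugs was at a single final concentration of about 33 μM, in triplicate, for 7 days at 37 °C, 5% CO2.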

DIPGX37 = tested on: DIPGX37 (H3.3 K27M diffuse intrinsic pontine glioma line)
In short: as §1

DIPGX7 = tested on: DIPGX7 (H3.3 K27M diffuse intrinsic pontine glioma line)
In short: as §1

DIPGX9 = tested on: DIPGX9 (diffuse intrinsic pontine glioma line)
In short: as §1

HGGX39 = tested on: HGGX39 (paediatric high-grade glioma line)
In short: as §1

HGGX6 = tested on: HGGX6 (H3.3 G34R paediatric high-grade glioma line)
In short: as §1

HNSC = tested on: HNSC
In short: as §1

SUDIPGIV = tested on: SUDIPGIV (diffuse intrinsic pontine glioma line)
In short: as §1

SUDIPGVI = tested on: SUDIPGVI (diffuse intrinsic pontine glioma line)
In short: as §1

SUDIPGXIII = tested on: SUDIPGXIII (diffuse intrinsic pontine glioma line)
In short: as §1

SMILES | growth inhibition (DIPGX29) | growth inhibition (DIPGX37) | growth inhibition (DIPGX7) | growth inhibition (DIPGX9) | growth inhibition (HGGX39) | growth inhibition (HGGX6) | growth inhibition (HNSC) | growth inhibition (SUDIPGIV) | growth inhibition (SUDIPGVI) | growth inhibition (SUDIPGXIII)
CO/N=C(\C(=O)N[C@@H]1C(=O)N2C(C(=O)O)=C(Cn3ccc(=N)n3CCO)CS[C@H]12)c1csc(N)n1 | -0.673% | 1.46% | 0.0521% | 0.497% | -0.232% | 0.395% | -1.19% | -0.702% | 0.0229% | 1.31%
N[C@@H]1CCCCN(c2c(F)cc3c(=O)c(C(=O)O)cn(C4CC4)c3c2Cl)C1 | -3.25% | -0.479% | -2% | -1.55% | -1.72% | -3.25% | -0.931% | -3.46% | -2.21% | -0.978%
CCCCC1C(=O)N(c2ccccc2)N(c2ccccc2)C1=O | -0.206% | -1.51% | -0.44% | -1.82% | -1.47% | -2.46% | 0.0851% | -3.3% | -4.73% | -0.592%
C#C[C@]1(O)CC[C@H]2[C@@H]3CCc4cc(O)ccc4[C@H]3CC[C@@]21C | 0.982% | 1.91% | 0.741% | 0.29% | 0.261% | 2.48% | 0.451% | -1.64% | 1.36% | 0.6%
CC(N)C12CC3CC(CC(C3)C1)C2 (stereo not given) | -0.149% | 2.59% | 0.357% | 0.266% | 1.62% | 0.391% | 1.01% | 0.585% | -0.365% | -0.4%
C[C@H]1c2cccc(O)c2C(=O)C2=C(O)[C@]3(O)C(=O)C(C(N)=O)=C(O)[C@@H](N(C)C)[C@@H]3[C@@H](O)[C@@H]21 | 0.731% | -0.495% | 1.55% | 1.62% | 6.11% | 0.474% | 25.5% | 10.2% | -0.454% | -2.03%
CCN(CC)CC(=O)Nc1c(C)cccc1C | 1.31% | 0.211% | 2.14% | 1.09% | 2.87% | 0.583% | 1.55% | 0.232% | 2.37% | 1.3%
CN(C)c1nc(N(C)C)nc(N(C)C)n1 | -3.35% | -1.75% | -1.42% | -3.04% | -3.6% | -3.16% | -5.97% | -3.04% | -2.53% | -0.234%
O.O=[Si]=O.O=[Si]=O.O=[Si]=O.O=[Si]=O.[O]=[Mg].[O]=[Mg].[O]=[Mg] | -0.0369% | -0.00885% | -1.3% | 0.668% | 1.22% | 0.613% | -1.22% | 0.589% | 0.8% | 0.62%
CCC(CC)[C@H](NC(C)=O)[C@@H]1[C@H](O)[C@@H](C(=O)O)C[C@H]1NC(=N)N | -0.417% | -0.255% | -0.771% | -0.84% | -1.05% | -1.09% | -1.8% | -0.387% | -0.749% | 2.27%
COc1ccc(CNc2nc(N3CCC[C@H]3CO)ncc2C(=O)NCc2ncccn2)cc1Cl | -1.4% | -6.17% | -0.329% | -0.502% | -0.964% | -0.0101% | -2.71% | -1.36% | -2.1% | -0.559%
CCC(C)(C)C(=O)O[C@H]1C[C@@H](C)C=C2C=C[C@H](C)[C@H](CC[C@@H]3C[C@@H](O)CC(=O)O3)[C@H]21 | 6.91% | -7.26% | 9.48% | 1.4% | 15.7% | 11.3% | 60.4% | 19% | -11.4% | 3.91%
Clc1ccc(C(Cn2ccnc2)OCc2csc3c(Cl)cccc23)c(Cl)c1 (stereo not given) | 2.06% | 3.55% | 1.45% | 1.99% | 8.8% | 6.02% | 10.7% | 13.8% | 1.94% | 5.27%
C[C@H]1[C@H](NC(=O)/C(=N\OC(C)(C)C(=O)O)c2csc(N)n2)C(=O)N1S(=O)(=O)O | 1.82% | 1.51% | 2.55% | 1.75% | 2.62% | 1.95% | 1.91% | 1.35% | 3.09% | 1.38%
Cc1ccc(O)c([C@H](CCN(C(C)C)C(C)C)c2ccccc2)c1 | -0.51% | 1.21% | -1.14% | 1.39% | 7.27% | -3.24% | 8.98% | 2% | 1.35% | -1.5%
O=S(=O)(O)CCS | -1.06% | 0.485% | -0.101% | 0.715% | -0.445% | -1.07% | 0.589% | -0.0759% | 1.78% | -0.97%
O=C(CCCN1CCC(O)(c2ccc(Cl)cc2)CC1)c1ccc(F)cc1 | 0.532% | 0.49% | 2.11% | 2.82% | 5.5% | 1.74% | 2.33% | 2.23% | 0.854% | 1.18%
COC(=O)[C@@H]1CC2=CC(=O)CC[C@]2(C)[C@@]23O[C@@H]2C[C@@]2(C)[C@@H](CC[C@@]24CCC(=O)O4)[C@H]13 | 0.0665% | 2.47% | -0.276% | 0.756% | 1.45% | 1.56% | -0.69% | 0.898% | 1.05% | 0.0503%
CC(C)[C@H](N)C(=O)OCCOCn1cnc2c(=O)nc(N)[nH]c21 | 0.298% | 0.698% | -1.22% | 1.11% | 0.616% | 1.05% | -0.55% | -0.767% | 0.129% | 1.61%
CCc1ccc(CCOc2ccc(CC3SC(=O)NC3=O)cc2)nc1 (stereo not given) | -2.15% and 0.83% | -2.01% and 4.22% | -1.47% and 2.56% | -0.422% and 2.5% | -0.303% and 4.55% | 0.514% and 3.43% | -3.49% and 4.18% | -1.64% and 1.36% | -1.48% and 2.8% | -2.58% and 1.07%
Clc1ccccc1C(c1ccccc1)(c1ccccc1)n1ccnc1 | 3.31% | 0.662% | 3.85% | 6.07% | 16.9% | 14.3% | 31.3% | 26.9% | 2.55% | 42.1%

SMILES | growth inhibition (DIPGX29) | growth inhibition (DIPGX37) | growth inhibition (DIPGX7) | growth inhibition (DIPGX9) | growth inhibition (HGGX39) | growth inhibition (HGGX6) | growth inhibition (HNSC) | growth inhibition (SUDIPGIV) | growth inhibition (SUDIPGVI) | growth inhibition (SUDIPGXIII)
OC1(c2ccc(Cl)c(C(F)(F)F)c2)CCN(CCCC(c2ccc(F)cc2)c2ccc(F)cc2)CC1 | 22.5% | -5.49% | 5.28% | -1.11% | 4.1% | 4.08% | 71.6% | 4.36% | -7.48% | 51.7%
COc1ccccc1OCCNCC(O)COc1cccc2[nH]c3ccccc3c12 (stereo not given) | 6.61% | 2.55% | 3.4% | 3.73% | 5.74% | 4.11% | 7.57% | 1.9% | 5.96% | 2.05%
O=c1[nH]c(=O)n([C@H]2C[C@H](O)[C@@H](CO)O2)cc1F | 18.6% | 6.96% | 12.8% | 10.7% | 10.9% | 14.3% | 67.3% | 26.2% | 4.66% | 6.72%
CC(=O)OCC(=O)[C@@]1(O)CC[C@H]2[C@@H]3CCC4=CC(=O)C=C[C@]4(C)[C@@]3(Cl)[C@@H](Cl)C[C@@]21C | 0.772% | 1.33% | 1.5% | 3.59% | 0.199% | -1.27% | 8.39% | -2.64% | -2.25% | 1.64%
Oc1ncnc2[nH]ncc12 | -2.33% | -1.9% | -0.64% | -2.61% | -3.77% | -3.6% | -5.63% | -3.97% | -6.47% | 0.643%
CCC[C@H](N[C@@H](C)C(=O)N1[C@H](C(=O)O)C[C@@H]2CCCC[C@@H]21)C(=O)OCC | 1.9% | 3.94% | 2.49% | 2.02% | 2.66% | 2.59% | 0.292% | 0.563% | 1.95% | 0.674%
CC[C@@H](CO)NCCN[C@@H](CC)CO | -4.2% | -0.485% | -2.38% | -2.09% | -0.115% | -2.97% | -1.6% | -3.04% | -1.42% | -0.832%
N=C(N)NS(=O)(=O)c1ccc(N)cc1 | 1.78% | 3.55% | 1.86% | 2.35% | 3.26% | 1.87% | 0.257% | 1.45% | 1.1% | -0.789%
COc1nc(C)nc(Cl)c1NC1=NCCN1 | -1.42% | -1.39% | -1.95% | -1.31% | 0.125% | -1.01% | -1.76% | -1.72% | -2.98% | -0.769%
Nc1ccc(S(N)(=O)=O)cc1 | -0.377% | 1.14% | 0.22% | 1.31% | 2.44% | 0.596% | -1.62% | -1.35% | 0.652% | 1.2%
CC1=C(/C=C/C(C)=C/C=C/C(C)=C/C=C/C=C(C)/C=C/C=C(C)/C=C/C2=C(C)CCCC2(C)C)C(C)(C)CCC1 | -2.65% | -1.75% | -0.22% | -2.07% | -4.95% | -2.28% | -2.5% | -5% | -7.28% | -0.475%
CC[C@]1(O)C[C@H]2CN(CCc3c([nH]c4ccccc34)[C@@](C(=O)OC)(c3cc4c(cc3OC)N(C=O)[C@H]3[C@@](O)(C(=O)OC)[C@H](OC(C)=O)[C@]5(CC)C=CCN6CC[C@]43[C@@H]65)C2)C1 | 23.4% | 12.5% | 15.1% | 22.7% | 21.3% | 17.5% | 60.5% | 35.7% | 38.9% | 30.9%
CN(C/C=C/c1ccccc1)Cc1cccc2ccccc12 | 1.23% | -0.956% | -0.0716% | 1.9% | 1.84% | 2.12% | -1.49% | 0.156% | 1.27% | 0.316%
C#CC1(O)CCC2C3CCc4cc(OC)ccc4C3CCC21C (stereo not given) | 0.518% | -0.765% | -0.178% | 1.8% | 0.428% | 1.53% | -0.897% | -1.25% | 2.06% | -0.164%
Nc1nc(=O)n([C@@H]2CS[C@H](CO)O2)cc1F | 0.68% | 3.05% | 1.33% | 1.75% | 1.6% | 0.276% | 0.206% | -0.429% | 2.25% | -2.25%
CCOC(CN1CCN(CC(C)C(=O)c2ccccc2)CC1)c1ccccc1 (stereo not given) | -0.933% | -1.59% | -1.24% | -0.121% | 2.63% | 1.64% | -3.21% | -1.87% | -0.901% | 13.1%
CC(=O)OCC(=O)[C@@]1(O)CC[C@H]2[C@@H]3CCC4=CC(=O)CC[C@]4(C)[C@H]3C(=O)C[C@@]21C | -5.36% | -1.7% | -1.09% | -3.1% | -6.61% | -4.47% | 6.87% | -5.64% | -7.69% | -0.171%
O=C(Nc1ccc([N+](=O)[O-])cc1Cl)c1cc(Cl)ccc1O | 43.9% | -2.57% | 24.1% | 2.53% | 4.01% | 5.02% | 7.85% | 16.6% | 3.13% | 61.3%
O=NN(CCCl)C(=O)NC1CCCCC1 | 0.207% | 0.604% | 3.11% | 1.74% | 2.6% | 0.392% | 8.64% | 0.873% | 2.64% | 0.32%
CCC(NC(C)C)C(O)c1ccc(O)c(O)c1 (stereo not given) | 2.91% | 3.09% | 1.03% | 1.97% | 2.82% | 5.22% | 3.15% | 1.08% | 5.58% | 1.21%
